The source of these data is PubChem BioAssay (EPA / NIEHS).

Each structure is given as a SMILES string. The source made the active and inactive calls. The calls were made as follows: active = hit-call score of the fitted dose curve at least 0.9, where 1 is the maximum; inactive = score below 0.9.

What all share (details): mRNA level, 48 h; actives raise or lower the signal
Read-out in assay [1]: Fatty acid synthase (Homo sapiens) (UniProt P49327)
The experiment in a line: LTEA_HepaRG_FASN: Life Technologies and Expression Analysis (LTEA) Assay for Fatty Acid Synthase (FASN) using HepaRG (AID 2283448). A digest of the protocol: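 FASN transcript measured by TaqMan qRT-PCR, normalised to three housekeeping genes, after 48 h chemical exposure of HepaRG cells. Eight-point half-log series from 100 uM in 0.5% DMSO, duplicates; gain or loss fitted against vehicle.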

Read-out in assay [2]: Cyclin Dependent Kinase Inhibitor 1A (CDKN1A), CDKN1A (gene 1026)
The experiment in a line: LTEA_HepaRG_CDKN1A: Life Technologies and Expression Analysis (LTEA) Assay for Cyclin Dependent Kinase Inhibitor 1A (CDKN1A) using HepaRG (AID 2283450). A digest of the protocol:
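Differentiated human HepaRG cells, pre-cultured 48 h, were exposed in duplicate for 48 h in serum-free induction medium to eight half-log concentrations up to 100 uM (0.5% DMSO). CDKN1A mRNA was measured by qRT-PCR, normalized to ACTB/GAPDH/POLR2A, bidirectionally fitted versus DMSO.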

Read-out in assay [3]: Cyclin D1 (CCND1), CCND1 (gene 595)
As to the kind of experiment: LTEA_HepaRG_CCND1: Life Technologies and Expression Analysis (LTEA) Assay for Cyclin D1 (CCND1) using HepaRG (AID 2283451).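 As to AC50: TaqMan qRT-PCR transcript level normalised to ACTB GAPDH and POLR2A housekeeping genes.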 A digest of the protocol:
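Differentiated human HepaRG cells in serum-free induction medium were exposed 48 h to eight half-log concentrations up to 100 uM in 0.5% DMSO; mRNA quantified by TaqMan qRT-PCR, normalized to ACTB, GAPDH, POLR2A, fitted bidirectionally versus DMSO.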

Read-out in assay [4]: catalase (CAT), CAT (gene 847)
The experiment in a line: LTEA_HepaRG_CAT: Life Technologies and Expression Analysis (LTEA) Assay for catalase (CAT) using HepaRG (AID 2283452). In outline: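 HepaRG cells in serum-free induction medium, 0.5% DMSO vehicle, exposed 48 h in duplicate over 8 half-log concentrations from 100 uM. CAT mRNA measured by qRT-PCR, normalized to ACTB, GAPDH, POLR2A; bidirectional fit versus DMSO.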

Read-out in assay [5]: flavin-containing dimethylaniline monooxygenases 3 (FMO3), FMO3 (gene 2328)
The experiment in a line: LTEA_HepaRG_FMO3: Life Technologies and Expression Analysis (LTEA) Assay for flavin-containing dimethylaniline monooxygenases 3 (FMO3) using HepaRG (AID 2283453). A digest of the protocol:
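FMO3 transcript quantified by TaqMan qRT-PCR against three housekeeping genes after 48 h chemical exposure of HepaRG cells. Eight-point half-log series, top 100 uM, 0.5% DMSO vehicle; phenobarbital 1mM induction control; up- or down-regulation fitted.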

Read-out in assay [6]: CFLAR gene, CFLAR (gene 8837)
As to the kind of experiment: LTEA_HepaRG_CFLAR: Life Technologies and Expression Analysis (LTEA) Assay for CFLAR gene using HepaRG (AID 2283455). A digest of the protocol: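 qRT-PCR read-out (Fluidigm/TaqMan) of CFLAR mRNA, normalized to three housekeeping genes, in differentiated human HepaRG cells after 48 h chemical exposure; 8-point half-log series from 100 uM in 0.5% DMSO; bidirectional curve fitting versus DMSO.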

Read-out in assay [7]: Forkhead box O1 (FOXO1), FOXO1 (gene 2308)
The experiment in a line: LTEA_HepaRG_FOXO1: Life Technologies and Expression Analysis (LTEA) Assay for Forkhead box O1 (FOXO1) using HepaRG (AID 2283456). A digest of the protocol:
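HepaRG, 48 h exposure, 8-pt half-log series from 100 uM in 0.5% DMSO, duplicates; Fluidigm qRT-PCR mRNA, housekeeping-normalised; bidirectional fit vs DMSO baseline.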

Read-out in assay [8]: growth arrest and DNA damage 45 (GADD45A), GADD45A (gene 1647)
The experiment in a line: LTEA_HepaRG_GADD45A: Life Technologies and Expression Analysis (LTEA) Assay for growth arrest and DNA damage 45 (GADD45A) using HepaRG (AID 2283458). A digest of the protocol:
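GADD45A expression was measured by TaqMan qRT-PCR against three housekeeping genes (ACTB, GAPDH, POLR2A) after 48 h treatment of HepaRG cells. Eight-point half-log series up to 100 uM in 0.5% DMSO, run in duplicate.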

Read-out in assay [9]: Forkhead box O3 (FOXO3), FOXO3 (gene 2309)
As to the kind of experiment: LTEA_HepaRG_FOXO3: Life Technologies and Expression Analysis (LTEA) Assay for Forkhead box O3 (FOXO3) using HepaRG (AID 2283459). A digest of the protocol: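 qRT-PCR readout of FOXO3 transcript, normalized to three housekeeping genes (ACTB, GAPDH, POLR2A); gain or loss fitted against 0.5% DMSO vehicle. HepaRG cells, 48 h chemical exposure, 8-point half-log series, top 100 uM.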

Read-out in assay [10]: ABC Transporter (ABCB1), ABCB1 (gene 5243)
As to the kind of experiment: LTEA_HepaRG_ABCB1: Life Technologies and Expression Analysis (LTEA) Assay for ABC Transporter (ABCB1) using HepaRG (AID 2283460). In outline: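 HepaRG, 48 h exposure, 8-pt half-log series from 100 uM, 0.5% DMSO vehicle, duplicates. Readout: ABCB1 transcript by Fluidigm TaqMan qRT-PCR, housekeeping-normalized; bidirectional curve fit vs DMSO baseline.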

Read-out in assay [11]: growth arrest and DNA damage 45 (GADD45B), GADD45B (gene 4616)
As to the kind of experiment: LTEA_HepaRG_GADD45B: Life Technologies and Expression Analysis (LTEA) Assay for growth arrest and DNA damage 45 (GADD45B) using HepaRG (AID 2283461). A digest of the protocol: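 Differentiated HepaRG cells, plated 48 h then switched to serum-free induction medium, were exposed 48 h in duplicate to eight half-log concentrations from 100 uM in 0.5% DMSO; mRNA quantified by qRT-PCR, normalized to ACTB/GAPDH/POLR2A, bidirectional fit versus DMSO.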

Read-out in assay [12]: ABC Transporter (ABCB11), ABCB11 (gene 8647)
As to the kind of experiment: LTEA_HepaRG_ABCB11: Life Technologies and Expression Analysis (LTEA) Assay for ABC Transporter (ABCB11) using HepaRG (AID 2283463). A digest of the protocol: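 HepaRG, 48 h exposure, 8-pt half-log CRC top 100 uM, 0.5% DMSO vehicle, duplicates. Readout: TaqMan qRT-PCR of ABCB11 mRNA, housekeeping-normalized (ACTB/GAPDH/POLR2A). Bidirectional fit vs DMSO baseline.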

Read-out in assay [13]: Broad substrate specificity ATP-binding cassette transporter ABCG2 (Homo sapiens) (UniProt Q9UNQ0)
The experiment in a line: LTEA_HepaRG_ABCG2: Life Technologies and Expression Analysis (LTEA) Assay for ABC Transporter (ABCG2) using HepaRG (AID 2283465). A digest of the protocol:
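HepaRG, 48 h exposure, 8-pt half-log series from 100 uM, 0.5% DMSO vehicle, duplicates. Readout: ABCG2 transcript by qRT-PCR (Fluidigm array), housekeeping-normalized; bidirectional curve fit relative to DMSO baseline.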

Read-out in assay [14]: ATP-citrate lyase (ACLY), ACLY (gene 47)
The experiment in a line: LTEA_HepaRG_ACLY: Life Technologies and Expression Analysis (LTEA) Assay for ATP-citrate lyase (ACLY) using HepaRG (AID 2283466). In outline: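 qRT-PCR readout of ACLY transcript after 48 h chemical treatment of HepaRG cells; expression normalized to three housekeeping genes. Eight-point half-log series, highest 100 uM, 0.5% DMSO vehicle. Gain or loss fitted against DMSO baseline.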

Read-out in assay [15]: Peroxisomal acyl-coenzyme A oxidase 1 (ACOX1) gene, ACOX1 (gene 51)
As to the kind of experiment: LTEA_HepaRG_ACOX1: Life Technologies and Expression Analysis (LTEA) Assay for Peroxisomal acyl-coenzyme A oxidase 1 (ACOX1) gene using HepaRG (AID 2283467). A digest of the protocol: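 HepaRG, 48 h chemical exposure, 8-pt half-log series from 100 uM top, 0.5% DMSO vehicle, duplicates. Readout: ACOX1 mRNA by Fluidigm qRT-PCR, housekeeping-normalized; bidirectional fit vs DMSO baseline.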

Read-out in assay [16]: Alkaline Phosphatase, Placental (ALPP) gene, ALPP (gene 250)
The experiment in a line: LTEA_HepaRG_ALPP: Life Technologies and Expression Analysis (LTEA) Assay for Alkaline Phosphatase, Placental (ALPP) gene using HepaRG (AID 2283468). In outline:
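Differentiated human HepaRG cells were plated and cultured 48 h, then exposed in duplicate for 48 h in serum-free induction medium to eight half-log concentrations from 100 uM in 0.5% DMSO. ALPP mRNA was measured by TaqMan qRT-PCR, normalized to ACTB, GAPDH, POLR2A.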

Read-out in assay [17]: Cyclin D2 (CCND2), CCND2 (gene 894)
The experiment in a line: LTEA_HepaRG_CCND2: Life Technologies and Expression Analysis (LTEA) Assay for Cyclin D2 (CCND2) using HepaRG (AID 2283449).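 Also: CCND2 transcript measured by TaqMan qRT-PCR and normalised to three housekeeping genes.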 In outline: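 HepaRG, 48 h dosing, 8-pt half-log curve from 100 uM, 0.5% DMSO; duplicate wells. Readout: CCND2 transcript by microfluidic qRT-PCR, housekeeping-normalised; bidirectional fit vs DMSO baseline.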

Broad substrate specificity ATP-binding cassette transporter ABCG2 (Homo sapiens), sequence (Q9UNQ0 whole entry, looked up): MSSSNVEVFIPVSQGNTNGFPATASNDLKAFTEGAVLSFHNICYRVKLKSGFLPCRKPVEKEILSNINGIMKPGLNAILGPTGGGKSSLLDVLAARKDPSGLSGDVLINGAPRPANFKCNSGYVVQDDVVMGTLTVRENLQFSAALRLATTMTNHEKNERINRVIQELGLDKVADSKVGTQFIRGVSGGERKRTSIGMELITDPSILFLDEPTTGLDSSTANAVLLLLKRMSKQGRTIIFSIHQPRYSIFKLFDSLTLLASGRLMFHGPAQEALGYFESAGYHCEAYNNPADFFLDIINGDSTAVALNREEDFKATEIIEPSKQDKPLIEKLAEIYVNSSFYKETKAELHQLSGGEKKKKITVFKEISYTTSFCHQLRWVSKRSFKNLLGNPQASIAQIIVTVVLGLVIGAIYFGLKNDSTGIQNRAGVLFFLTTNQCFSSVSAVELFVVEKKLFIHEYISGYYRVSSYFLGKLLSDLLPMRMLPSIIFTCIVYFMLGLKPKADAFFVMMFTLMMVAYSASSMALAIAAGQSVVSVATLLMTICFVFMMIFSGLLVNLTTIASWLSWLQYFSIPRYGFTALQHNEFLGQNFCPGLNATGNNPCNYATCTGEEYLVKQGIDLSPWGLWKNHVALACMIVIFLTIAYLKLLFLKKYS
Fatty acid synthase (Homo sapiens), sequence (P49327 whole entry, looked up): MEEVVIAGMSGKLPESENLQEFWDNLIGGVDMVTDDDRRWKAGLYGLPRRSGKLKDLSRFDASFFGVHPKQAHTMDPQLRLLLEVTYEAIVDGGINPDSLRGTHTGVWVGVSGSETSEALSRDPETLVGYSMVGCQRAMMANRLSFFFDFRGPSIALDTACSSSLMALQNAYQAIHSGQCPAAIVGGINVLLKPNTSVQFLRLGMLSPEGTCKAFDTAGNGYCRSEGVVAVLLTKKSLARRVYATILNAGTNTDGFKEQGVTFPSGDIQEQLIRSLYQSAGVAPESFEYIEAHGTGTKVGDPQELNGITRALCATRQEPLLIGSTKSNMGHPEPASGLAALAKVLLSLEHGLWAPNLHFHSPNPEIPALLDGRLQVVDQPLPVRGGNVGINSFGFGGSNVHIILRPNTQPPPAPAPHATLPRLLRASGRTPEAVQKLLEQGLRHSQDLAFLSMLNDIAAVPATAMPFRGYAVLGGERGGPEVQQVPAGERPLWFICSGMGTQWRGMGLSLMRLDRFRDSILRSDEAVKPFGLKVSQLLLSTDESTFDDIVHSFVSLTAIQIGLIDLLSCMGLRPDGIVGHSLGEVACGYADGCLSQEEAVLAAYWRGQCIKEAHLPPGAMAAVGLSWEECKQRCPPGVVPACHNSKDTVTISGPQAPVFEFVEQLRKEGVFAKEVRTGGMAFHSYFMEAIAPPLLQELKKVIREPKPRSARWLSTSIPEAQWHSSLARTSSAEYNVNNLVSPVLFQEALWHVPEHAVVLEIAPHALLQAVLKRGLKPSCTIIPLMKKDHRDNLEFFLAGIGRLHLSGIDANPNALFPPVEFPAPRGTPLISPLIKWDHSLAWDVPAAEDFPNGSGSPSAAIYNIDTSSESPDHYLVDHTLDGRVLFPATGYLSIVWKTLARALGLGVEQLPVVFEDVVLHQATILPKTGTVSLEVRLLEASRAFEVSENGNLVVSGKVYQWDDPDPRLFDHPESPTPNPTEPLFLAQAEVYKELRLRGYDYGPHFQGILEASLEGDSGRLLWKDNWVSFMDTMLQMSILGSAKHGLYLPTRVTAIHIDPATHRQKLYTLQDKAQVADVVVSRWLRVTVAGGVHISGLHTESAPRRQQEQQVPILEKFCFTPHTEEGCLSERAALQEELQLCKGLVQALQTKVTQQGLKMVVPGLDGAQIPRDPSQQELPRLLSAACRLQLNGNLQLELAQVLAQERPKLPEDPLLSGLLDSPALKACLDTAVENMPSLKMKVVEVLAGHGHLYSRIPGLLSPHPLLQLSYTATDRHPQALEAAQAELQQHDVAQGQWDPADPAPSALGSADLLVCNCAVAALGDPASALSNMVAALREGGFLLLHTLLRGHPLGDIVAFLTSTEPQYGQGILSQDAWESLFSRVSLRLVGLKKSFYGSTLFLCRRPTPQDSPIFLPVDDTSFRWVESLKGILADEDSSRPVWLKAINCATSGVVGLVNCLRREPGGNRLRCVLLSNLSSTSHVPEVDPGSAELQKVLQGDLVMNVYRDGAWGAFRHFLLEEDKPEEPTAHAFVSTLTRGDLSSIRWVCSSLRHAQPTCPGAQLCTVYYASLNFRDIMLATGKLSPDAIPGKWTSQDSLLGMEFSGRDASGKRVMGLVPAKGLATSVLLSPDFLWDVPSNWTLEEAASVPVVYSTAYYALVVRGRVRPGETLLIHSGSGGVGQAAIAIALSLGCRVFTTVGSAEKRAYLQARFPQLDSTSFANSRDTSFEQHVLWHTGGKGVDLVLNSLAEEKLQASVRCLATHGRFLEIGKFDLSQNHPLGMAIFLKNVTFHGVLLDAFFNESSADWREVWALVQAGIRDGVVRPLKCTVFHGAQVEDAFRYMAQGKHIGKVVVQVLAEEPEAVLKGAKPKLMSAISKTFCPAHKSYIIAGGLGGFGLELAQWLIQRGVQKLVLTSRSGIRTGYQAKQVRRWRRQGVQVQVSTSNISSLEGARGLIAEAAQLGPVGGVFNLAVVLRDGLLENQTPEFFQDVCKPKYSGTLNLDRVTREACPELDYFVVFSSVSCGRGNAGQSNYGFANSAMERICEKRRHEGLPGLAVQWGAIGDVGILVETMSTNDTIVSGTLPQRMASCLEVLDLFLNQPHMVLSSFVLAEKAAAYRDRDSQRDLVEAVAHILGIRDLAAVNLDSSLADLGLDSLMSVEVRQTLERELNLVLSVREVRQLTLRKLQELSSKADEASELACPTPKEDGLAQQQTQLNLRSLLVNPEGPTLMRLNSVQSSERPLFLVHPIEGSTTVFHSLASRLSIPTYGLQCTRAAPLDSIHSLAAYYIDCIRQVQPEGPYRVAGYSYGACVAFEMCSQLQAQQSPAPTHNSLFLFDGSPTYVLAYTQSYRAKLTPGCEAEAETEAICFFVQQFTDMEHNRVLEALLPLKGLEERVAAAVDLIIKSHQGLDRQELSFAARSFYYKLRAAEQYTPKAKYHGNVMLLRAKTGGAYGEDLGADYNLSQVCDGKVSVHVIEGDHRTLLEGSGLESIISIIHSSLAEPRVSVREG

With `CCCCCCCCc1ccc(O)cc1`, the compound was called inactive in assay [1], in assay [2], in assay [4], in assay [5], in assay [6] and in assay [7]. Moreover, the outcome in assay [8], in assay [9], in [10], in assay [11], in assay [12] and in assay [13] was inactive. The outcome in assay [14], in assay [15] and in assay [16] was inactive. Moreover, the AC50 (in general, the concentration giving half of the maximal activity seen) in [3] was 0.346 µM (active).
For `O=c1[nH]c(=O)[nH]c(=O)[nH]1`, the call in assay [1], in assay [17], in [2], in [3], in assay [4] and in assay [5] was inactive. The result in assay [6], in assay [7], in assay [8], in assay [9], in assay [10] and in [11] was inactive. Further, the compound was called inactive in assay [12], in assay [13], in assay [14], in assay [15] and in [16].
For `O=C(O)C(F)(F)C(F)(F)C(F)(F)C(F)(F)C(F)(F)C(F)(F)F`, the compound was classed as inactive in assay [1], in assay [17], in assay [2], in assay [3], in assay [4] and in assay [5]. For the same compound, the compound was called inactive in [6], in [7], in [8], in assay [9], in [11] and in assay [12]. The call in assay [13], in [14], in [15] and in assay [16] was inactive. Also, the AC50 in [10] is 0.101 µM (active).
As to `Cc1ccccc1N`, the compound was called inactive in assay [1], in assay [17], in assay [2], in assay [3], in [4] and in assay [5]. In addition, the outcome in assay [6], in assay [7], in assay [8], in assay [9], in [10] and in [11] was inactive. The call in [12], in [13], in [14], in assay [15] and in [16] was inactive.
Turning to `CC(C)(C)CC(C)(C)c1ccc(O)cc1`, the result in assay [1], in assay [2], in assay [3], in assay [5], in assay [6] and in [7] was inactive. In addition, the result in assay [9], in assay [10], in assay [11], in assay [12], in assay [13] and in assay [14] was inactive. Further, the result in assay [15] and in assay [16] was inactive. Moreover, the concentration at half-maximal activity (AC50) in assay [4] is 2.44 µM (active); in [8], 81.5 µM (active).
`O=[N+]([O-])c1ccc(O)c([N+](=O)[O-])c1`: the AC50 in assay [1] is 13.1 µM (active); in assay [2] it was 12.4 µM (active); in assay [3] it was 12.6 µM (active); in assay [4], 13.2 µM (active); in assay [5], 15.3 µM (active); in assay [6] it was 13.2 µM (active). In addition, the half-maximal activity concentration (AC50) in [8] was 11.5 µM (active); in [9] it was 28.8 µM (active); in assay [10], 13.6 µM (active); in assay [11] it was 50 µM (active); in [12] it was 12.4 µM (active); in [13] it was 12.4 µM (active). Besides, the AC50 in assay [14] was 4.2 µM (active); in assay [15], 13.3 µM (active). The call in assay [17], in [7] and in [16] was inactive.
